A number with no mark means an inactive call.
Tests used:
Assay in all cases: log2 ratio of Biotin-Ahx-Ub-VS probe labelling (fragment/DMSO); higher = less target engagement (more negative = stronger competition), active = hit call of the paper (q ≤ 0.05, log2 ratio ≤ -1)
Conditions in all cases: compound concentration: 200 uM; treatment time: 3 h
USP19 = target: T1, USP19 (UniProt O94966)
T1 sequence (whole entry): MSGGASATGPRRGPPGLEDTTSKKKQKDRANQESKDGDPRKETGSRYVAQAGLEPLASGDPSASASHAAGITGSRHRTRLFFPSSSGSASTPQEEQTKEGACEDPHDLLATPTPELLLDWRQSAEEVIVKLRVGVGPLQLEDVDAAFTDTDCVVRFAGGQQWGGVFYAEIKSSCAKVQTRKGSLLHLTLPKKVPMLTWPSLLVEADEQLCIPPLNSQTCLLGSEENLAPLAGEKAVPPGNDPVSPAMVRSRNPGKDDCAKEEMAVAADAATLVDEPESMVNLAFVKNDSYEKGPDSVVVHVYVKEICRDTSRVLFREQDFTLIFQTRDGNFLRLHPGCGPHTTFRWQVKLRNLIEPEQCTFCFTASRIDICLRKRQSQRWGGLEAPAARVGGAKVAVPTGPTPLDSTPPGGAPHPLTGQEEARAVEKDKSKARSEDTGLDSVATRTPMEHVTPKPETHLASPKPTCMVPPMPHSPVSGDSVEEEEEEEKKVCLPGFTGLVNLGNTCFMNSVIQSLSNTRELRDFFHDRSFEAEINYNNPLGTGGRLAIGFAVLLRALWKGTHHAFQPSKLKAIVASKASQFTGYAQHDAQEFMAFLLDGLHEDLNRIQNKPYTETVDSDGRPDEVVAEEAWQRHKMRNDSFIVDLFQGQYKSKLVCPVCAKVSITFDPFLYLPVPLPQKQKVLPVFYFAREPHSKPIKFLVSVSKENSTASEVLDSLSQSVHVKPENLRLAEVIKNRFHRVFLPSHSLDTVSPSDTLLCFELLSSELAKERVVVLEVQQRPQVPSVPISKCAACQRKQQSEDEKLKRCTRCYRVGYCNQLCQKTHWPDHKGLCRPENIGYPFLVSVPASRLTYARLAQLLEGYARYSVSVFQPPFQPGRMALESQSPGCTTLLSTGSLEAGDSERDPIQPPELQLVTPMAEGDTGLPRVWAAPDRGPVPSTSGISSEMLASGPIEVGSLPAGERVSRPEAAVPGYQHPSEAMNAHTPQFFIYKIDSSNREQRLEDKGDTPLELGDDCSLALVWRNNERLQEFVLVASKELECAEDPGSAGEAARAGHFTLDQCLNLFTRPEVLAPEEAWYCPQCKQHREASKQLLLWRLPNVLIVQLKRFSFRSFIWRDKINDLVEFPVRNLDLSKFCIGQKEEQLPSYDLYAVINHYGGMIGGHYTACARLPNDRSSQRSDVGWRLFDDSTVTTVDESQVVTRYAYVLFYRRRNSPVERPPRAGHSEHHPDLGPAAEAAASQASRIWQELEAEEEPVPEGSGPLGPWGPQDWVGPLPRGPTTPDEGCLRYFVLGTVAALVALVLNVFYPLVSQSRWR
In short: (§1)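 Labelled DUBs were enriched with NeutrAvidin, digested with LysC and trypsin, and run by diaPASEF LC-MS/MS. The labelling used Biotin-Ahx-Ub-VS at 0.5 µM final for 1 h on HEK293T lysate (495 µg per sample) previously treated in triplicate with fragment at 200 µM or vehicle for 3 h. Values are average log2 fragment/vehicle ratios by unpaired t-test on global-median-normalised Spectronaut quantities of proteins with ≥2 unique peptides.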

USP22 = target: T2, USP22 (UniProt Q9UPT9)
T2 sequence (whole entry): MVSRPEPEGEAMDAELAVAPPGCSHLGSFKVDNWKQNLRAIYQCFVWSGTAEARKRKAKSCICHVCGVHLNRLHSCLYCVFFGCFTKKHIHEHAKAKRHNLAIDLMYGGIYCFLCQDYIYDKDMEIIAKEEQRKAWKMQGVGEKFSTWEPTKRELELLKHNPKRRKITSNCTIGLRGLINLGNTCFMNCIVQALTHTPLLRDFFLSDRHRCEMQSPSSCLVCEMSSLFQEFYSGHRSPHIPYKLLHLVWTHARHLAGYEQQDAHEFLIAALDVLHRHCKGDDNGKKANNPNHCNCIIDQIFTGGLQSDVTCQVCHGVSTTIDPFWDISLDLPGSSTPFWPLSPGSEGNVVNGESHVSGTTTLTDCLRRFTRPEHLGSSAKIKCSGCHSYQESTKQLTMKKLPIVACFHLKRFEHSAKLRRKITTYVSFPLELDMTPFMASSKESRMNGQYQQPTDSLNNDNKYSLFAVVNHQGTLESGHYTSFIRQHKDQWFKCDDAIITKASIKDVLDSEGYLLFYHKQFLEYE
In short: as §1

USP24 = USP24 (UniProt Q9UPU5)
USP24, sequence (Q9UPU5 whole entry): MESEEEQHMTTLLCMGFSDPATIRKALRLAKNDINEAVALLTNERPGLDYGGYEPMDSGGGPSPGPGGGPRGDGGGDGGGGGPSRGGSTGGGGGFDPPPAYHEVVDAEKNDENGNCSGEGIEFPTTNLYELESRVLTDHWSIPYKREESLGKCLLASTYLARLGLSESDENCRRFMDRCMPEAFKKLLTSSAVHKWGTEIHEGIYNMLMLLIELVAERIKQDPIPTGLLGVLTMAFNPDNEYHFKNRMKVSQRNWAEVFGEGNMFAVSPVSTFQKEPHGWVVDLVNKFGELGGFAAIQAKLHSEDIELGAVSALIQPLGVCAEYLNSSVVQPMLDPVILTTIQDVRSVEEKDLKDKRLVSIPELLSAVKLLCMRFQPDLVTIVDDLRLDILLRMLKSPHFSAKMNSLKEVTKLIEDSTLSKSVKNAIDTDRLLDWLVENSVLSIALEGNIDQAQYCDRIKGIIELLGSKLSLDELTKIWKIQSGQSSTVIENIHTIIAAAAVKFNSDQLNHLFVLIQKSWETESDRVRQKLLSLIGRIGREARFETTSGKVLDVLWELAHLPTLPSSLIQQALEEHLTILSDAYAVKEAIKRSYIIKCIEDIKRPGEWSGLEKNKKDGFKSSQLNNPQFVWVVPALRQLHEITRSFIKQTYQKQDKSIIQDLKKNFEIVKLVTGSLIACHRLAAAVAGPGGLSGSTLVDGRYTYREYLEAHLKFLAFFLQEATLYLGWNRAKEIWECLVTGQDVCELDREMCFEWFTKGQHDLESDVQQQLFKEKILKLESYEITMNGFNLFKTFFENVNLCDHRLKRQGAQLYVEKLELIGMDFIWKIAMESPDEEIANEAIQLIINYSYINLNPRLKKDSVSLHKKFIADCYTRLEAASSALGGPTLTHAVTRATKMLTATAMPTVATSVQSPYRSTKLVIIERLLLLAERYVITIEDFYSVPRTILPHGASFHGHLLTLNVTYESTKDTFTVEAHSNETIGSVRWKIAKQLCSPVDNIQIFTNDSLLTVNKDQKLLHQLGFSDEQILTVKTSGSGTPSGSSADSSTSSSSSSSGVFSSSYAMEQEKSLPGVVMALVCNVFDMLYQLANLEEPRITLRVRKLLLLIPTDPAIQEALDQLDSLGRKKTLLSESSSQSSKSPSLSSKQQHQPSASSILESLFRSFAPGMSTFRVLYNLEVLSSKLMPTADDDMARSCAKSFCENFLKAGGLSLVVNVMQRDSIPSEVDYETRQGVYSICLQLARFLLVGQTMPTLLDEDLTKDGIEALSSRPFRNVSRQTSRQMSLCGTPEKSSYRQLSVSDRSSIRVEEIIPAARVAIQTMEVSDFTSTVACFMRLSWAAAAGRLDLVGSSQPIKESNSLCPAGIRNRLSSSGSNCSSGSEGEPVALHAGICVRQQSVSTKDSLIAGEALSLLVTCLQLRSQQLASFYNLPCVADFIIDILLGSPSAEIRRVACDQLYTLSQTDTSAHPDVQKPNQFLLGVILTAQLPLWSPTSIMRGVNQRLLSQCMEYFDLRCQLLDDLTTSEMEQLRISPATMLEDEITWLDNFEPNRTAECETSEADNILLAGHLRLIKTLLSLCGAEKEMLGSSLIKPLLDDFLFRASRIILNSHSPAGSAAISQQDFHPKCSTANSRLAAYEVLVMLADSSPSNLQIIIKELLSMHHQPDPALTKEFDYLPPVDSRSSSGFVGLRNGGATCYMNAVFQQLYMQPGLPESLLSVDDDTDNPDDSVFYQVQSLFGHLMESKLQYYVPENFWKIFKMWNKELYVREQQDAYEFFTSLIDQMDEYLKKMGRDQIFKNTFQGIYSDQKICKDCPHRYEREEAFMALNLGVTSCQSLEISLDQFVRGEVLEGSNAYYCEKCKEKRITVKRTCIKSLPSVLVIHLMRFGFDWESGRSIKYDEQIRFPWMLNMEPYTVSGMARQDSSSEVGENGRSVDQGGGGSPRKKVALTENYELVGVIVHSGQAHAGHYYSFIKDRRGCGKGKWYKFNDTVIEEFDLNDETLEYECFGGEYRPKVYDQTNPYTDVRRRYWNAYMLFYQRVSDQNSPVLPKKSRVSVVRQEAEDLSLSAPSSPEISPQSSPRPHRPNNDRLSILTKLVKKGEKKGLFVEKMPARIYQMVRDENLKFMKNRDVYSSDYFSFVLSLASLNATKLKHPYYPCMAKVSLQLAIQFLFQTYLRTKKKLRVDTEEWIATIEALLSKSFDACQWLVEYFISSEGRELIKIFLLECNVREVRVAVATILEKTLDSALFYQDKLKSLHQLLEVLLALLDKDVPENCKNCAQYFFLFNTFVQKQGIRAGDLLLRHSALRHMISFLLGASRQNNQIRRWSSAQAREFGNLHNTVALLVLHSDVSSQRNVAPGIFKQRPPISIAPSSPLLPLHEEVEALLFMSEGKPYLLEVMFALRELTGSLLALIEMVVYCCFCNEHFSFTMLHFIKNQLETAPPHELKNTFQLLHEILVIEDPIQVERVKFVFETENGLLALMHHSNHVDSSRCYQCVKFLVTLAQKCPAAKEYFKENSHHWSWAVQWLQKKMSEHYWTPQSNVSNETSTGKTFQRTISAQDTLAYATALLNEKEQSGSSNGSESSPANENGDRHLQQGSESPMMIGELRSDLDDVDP
In short: as §1

USP25 = target: T3, USP25 (UniProt Q9UHP3)
T3 sequence (whole entry): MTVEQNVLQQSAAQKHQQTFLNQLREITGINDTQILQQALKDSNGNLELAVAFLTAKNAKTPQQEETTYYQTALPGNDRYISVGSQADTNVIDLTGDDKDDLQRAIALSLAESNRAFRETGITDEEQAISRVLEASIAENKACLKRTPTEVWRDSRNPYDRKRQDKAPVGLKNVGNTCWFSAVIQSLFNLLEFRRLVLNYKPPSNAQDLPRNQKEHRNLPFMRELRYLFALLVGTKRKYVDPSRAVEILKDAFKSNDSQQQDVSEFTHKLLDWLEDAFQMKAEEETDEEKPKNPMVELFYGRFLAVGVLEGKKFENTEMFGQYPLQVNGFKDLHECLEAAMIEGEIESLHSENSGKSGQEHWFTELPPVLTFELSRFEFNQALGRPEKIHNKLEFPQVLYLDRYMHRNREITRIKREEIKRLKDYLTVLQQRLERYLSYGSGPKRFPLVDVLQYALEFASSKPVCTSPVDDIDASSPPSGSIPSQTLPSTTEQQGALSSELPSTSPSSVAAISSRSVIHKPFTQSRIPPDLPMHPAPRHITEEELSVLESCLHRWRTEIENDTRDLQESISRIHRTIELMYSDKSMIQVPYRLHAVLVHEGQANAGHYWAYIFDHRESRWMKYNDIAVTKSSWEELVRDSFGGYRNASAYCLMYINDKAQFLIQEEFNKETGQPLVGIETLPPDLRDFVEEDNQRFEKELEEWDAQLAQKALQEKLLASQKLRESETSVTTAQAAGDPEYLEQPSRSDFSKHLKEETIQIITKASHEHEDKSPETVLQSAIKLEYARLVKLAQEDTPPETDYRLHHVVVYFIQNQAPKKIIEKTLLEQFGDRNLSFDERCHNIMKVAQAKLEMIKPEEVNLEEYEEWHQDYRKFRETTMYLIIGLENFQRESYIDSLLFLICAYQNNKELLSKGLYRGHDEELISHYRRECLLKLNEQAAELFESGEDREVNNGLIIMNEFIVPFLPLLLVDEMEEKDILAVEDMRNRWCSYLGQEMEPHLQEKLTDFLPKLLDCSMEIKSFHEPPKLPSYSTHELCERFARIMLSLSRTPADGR
In short: as §1

USP28 = target: T4, USP28 (UniProt Q96RU2)
T4 sequence (whole entry): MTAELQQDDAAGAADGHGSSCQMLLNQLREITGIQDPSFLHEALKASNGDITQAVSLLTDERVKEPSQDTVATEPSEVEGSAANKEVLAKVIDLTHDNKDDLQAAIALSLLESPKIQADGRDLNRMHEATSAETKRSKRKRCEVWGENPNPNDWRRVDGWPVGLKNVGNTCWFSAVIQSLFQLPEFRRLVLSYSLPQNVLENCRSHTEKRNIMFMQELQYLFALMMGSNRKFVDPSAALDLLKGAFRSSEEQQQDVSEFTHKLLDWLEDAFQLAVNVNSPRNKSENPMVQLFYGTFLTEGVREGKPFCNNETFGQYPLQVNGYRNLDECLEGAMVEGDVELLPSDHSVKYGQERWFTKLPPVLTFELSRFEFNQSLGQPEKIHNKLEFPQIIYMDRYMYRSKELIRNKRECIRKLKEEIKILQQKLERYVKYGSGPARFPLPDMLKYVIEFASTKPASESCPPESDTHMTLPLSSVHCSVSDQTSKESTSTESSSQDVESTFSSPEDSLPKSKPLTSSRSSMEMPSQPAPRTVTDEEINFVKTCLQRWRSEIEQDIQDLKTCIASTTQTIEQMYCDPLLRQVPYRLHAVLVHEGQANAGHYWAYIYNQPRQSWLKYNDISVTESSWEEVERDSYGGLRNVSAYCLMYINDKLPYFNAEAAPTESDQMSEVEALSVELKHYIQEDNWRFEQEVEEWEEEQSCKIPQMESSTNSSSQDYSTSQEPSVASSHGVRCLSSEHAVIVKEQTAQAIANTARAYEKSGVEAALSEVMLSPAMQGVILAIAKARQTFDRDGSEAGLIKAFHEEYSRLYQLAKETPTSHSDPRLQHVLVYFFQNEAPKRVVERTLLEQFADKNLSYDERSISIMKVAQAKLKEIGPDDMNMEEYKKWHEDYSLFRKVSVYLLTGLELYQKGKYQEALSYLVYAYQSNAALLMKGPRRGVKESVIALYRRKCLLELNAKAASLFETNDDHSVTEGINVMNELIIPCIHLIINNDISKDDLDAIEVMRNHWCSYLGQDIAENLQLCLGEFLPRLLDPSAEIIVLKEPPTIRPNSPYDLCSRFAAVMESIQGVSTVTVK
In short: as §1

CC(NC(=O)CCl)c1csc(-c2ccccc2)n1.Cl (stereo not given)
log2 ratio of Biotin-Ahx-Ub-VS probe labelling (USP19): -0.563 | log2 ratio of Biotin-Ahx-Ub-VS probe labelling (USP22): -0.723 | log2 ratio of Biotin-Ahx-Ub-VS probe labelling (USP24): -0.822 | log2 ratio of Biotin-Ahx-Ub-VS probe labelling (USP25): -0.638 | log2 ratio of Biotin-Ahx-Ub-VS probe labelling (USP28): -1.79 (active)
